Results on 27 molecules are retold here after PubChem BioAssay AID1239 (SRMLSC, 2008).

Hit rate of the full screen: of about 190,000 compounds, about 3,100 (1.6%) were called active. No stated cut-off is given here; in the data, active means fold change above about 3.3; inconclusive means no clear call, values can overlap the other calls; inactive means below that. The list comes from a sample in which actives are over-represented; it also holds similar structures and randomly drawn compounds.

A short description of this test: NF-kB upregulation, human neuronal cells – cell-based, HTS, primary screen (AID 1239). Particulars: NF-kB reporter expression, at 12.5 µM, hits give high values.
With `OCC1(Cc2ccccc2C(F)(F)F)CCN(Cc2cccc3cnccc23)CC1`, the fold change is 0.85 (inactive).
The figure for `Brc1ccc(C2CC(c3ccccc3)=Nc3ccccc3N2)cc1` (configuration not stated) is 3.44 (active); for `c1ccc2[nH]c(-c3nc4ccccc4[nH]3)nc2c1` it is 2.17 (inactive); for `CCOC(=O)N1CCN(C(=O)CSc2nc(C)nc3c2c(=O)n(C)c(=O)n3C)CC1` it is 0.96 (inactive).
Turning to `N/C(=N\OC(=O)/C=C/c1ccccc1)c1ccc(Br)cc1`, the fold change was 1.46 (inactive).
The same measure for `COc1ccccc1C1C2=C(COC2=O)Nc2cc3c(cc21)OCO3` (configuration not stated): 1.19 (inactive); for `Cc1csc(NC(=S)Nc2cccc(Cl)c2)n1`: 3.32 (active).
The same measure for `CCC(=O)Oc1cccc(C(=O)Nc2ccc(-c3nnc(-c4ccco4)o3)cc2)c1`: 0.99 (inactive); for `CCOC(=O)c1c(NC(=O)C2CC=CCC2C(=O)O)sc(C)c1CC` (configuration not stated): 0.88 (inactive); for `Cc1ccccc1Nc1nc(N)nc(CSc2nnc3ccccn23)n1`: 1.69 (inactive).
`C=CCN(C(=O)c1cc(C)cc(C)c1)C1(C(=O)Nc2ccccc2)CCN(C(C)C)CC1`: the fold change was 0.87 (inactive).
The same measure for `COc1ccc(NC(=O)Nc2ccc3nsnc3c2)cc1`: 3.98 (active).
The figure for `COc1ccc(OC)c(S(=O)(=O)NCCC(C)C)c1` is 1.13 (inactive); for `O=C1CN(C(=O)CN2C(=O)NC3(CCCCC3)C2=O)c2ccccc2N1` it is 1.43 (inactive).
The same measure for `CCOc1ccc2cc(C#N)c(SCC(=O)OC)nc2c1`: 5.87 (active); for `CN1CCN(C(c2cc3cc4c(cc3[nH]c2=O)OCCO4)c2nnnn2C2CCCC2)CC1` (configuration not stated): 1.27 (inactive).
For `Cc1c(NC(=O)Nc2ccccc2)cccc1[N+](=O)[O-]`, the fold change is 1.43 (inactive).
The figure for `CN(c1ccc(C(=O)NCCC2=CCCCC2)cc1)S(C)(=O)=O` is 3.37 (active); for `COc1cc(NC(=S)NCc2ccc(S(N)(=O)=O)cc2)cc(OC)c1` it is 1.03 (inactive).
With `N#CC1=C(N)Oc2[nH]c(=S)[nH]c(=O)c2C12C(=O)Nc1ccccc12` (configuration not stated), the fold change was 1.09 (inactive).
The same measure for `COc1ccc(C(=O)NC2CCN(C(=S)Nc3ccccc3)CC2)cc1`: 1.12 (inactive).
The same measure for `Cc1cs/c(=N\N=C\c2ccc(O)cc2)n1Cc1ccco1`: 4.11 (active); for `COc1cc(OC)c(C2=NOC(C(=O)Nc3c(C)n(C)n(-c4ccccc4)c3=O)C2)cc1Cl` (configuration not stated): 0.97 (inactive).
The same measure for `Nc1[nH]c(=S)nc2nc(-c3ccccc3)c(-c3ccccc3)nc12`: 1.13 (inactive).
On to `COC(=O)C1=C(C)N(C)C(=O)NC1c1ccc([N+](=O)[O-])o1` (configuration not stated), for which the fold change was 0.88 (inactive).
Regarding `CS(=O)(=O)c1sc2nc(-c3ccccc3)cc(-c3ccccc3)c2c1N`, the fold change is 1.16 (inactive).
The figure for `O=C(NC1CCCC1)C(c1ccc(N2CCOCC2)cc1)N(C(=O)c1ccco1)c1ccccc1F` (configuration not stated) is 1.05 (inactive).
